Measurements: PubChem BioAssay (EPA / NIEHS)
Records with an inconclusive call do not appear. A structure can be active in one record and inactive in another. The source made the active and inactive calls. Rule for the calls, unless noted: active = hit-call score of the fitted dose curve at least 0.9, where 1 is the maximum; inconclusive = response in the unintended direction; inactive = score below 0.9.

How the values were obtained:
[1] = biological target: Bile acid receptor (Homo sapiens) (UniProt Q96RI1); experiment: OT_FXR_FXRSRC1_0480: Odyssey Thera (OT) 8-hour HEK293T Protein-Complementation Assay for Farnesoid X receptor/SRC-1 Co-activator (AID 2283383)
In short: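 HEK293T protein-fragment complementation assay: FXR and SRC-1 coactivator are fused to reporter fragments, and their interaction restores a fluorescent reporter. Readout was taken 8 h after dosing, with gain of signal fit relative to DMSO.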

[2] = biological target: Retinoic acid receptor RXR-alpha (Homo sapiens) (UniProt P19793); experiment: OT_NURR1_NURR1RXRa_0480: Odyssey Thera (OT) 8-hour HEK293T Protein Complementation Assay for Nurr1/retinoid X receptor (RXR) (AID 2283385)
In short: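 HEK293T cells expressing Nurr1 and RXRα fused to reporter fragments (protein-fragment complementation); fluorescence measured 8 h after dosing. Gain of signal fitted relative to DMSO.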

[3] = biological target: Retinoic acid receptor RXR-alpha (Homo sapiens) (UniProt P19793); experiment: OT_NURR1_NURR1RXRa_1440: Odyssey Thera (OT) 24-hour HEK293T Protein Complementation Assay for Nurr1/retinoid X receptor (RXR) (AID 2283386)
In short: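 HEK293T protein-fragment complementation of Nurr1 and RXRα fused to reporter fragments; compounds 24 h. Fluorescence gain from reconstituted reporter fitted versus DMSO.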

[4] = biological target: Peroxisome proliferator-activated receptor gamma (Homo sapiens) (UniProt P37231); experiment: OT_PPARg_PPARgSRC1_0480: Odyssey Thera (OT) 8-hour Protein-Complementation Assay for Peroxisome Proliferator-activated Receptor Gamma / SRC-1 Co-activator (AID 2283387);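 note: nuclear to cytoplasmic split Venus YFP fluorescence ratio reporting PPARg SRC-1 interaction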
In short: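 Protein-fragment complementation in HEK293T: Venus YFP halves (residues 1-158, 159-239, mutated to IFP1/IFP2) fused to PPARg/SRC-1. 8 h exposure; N/C ratio at 488 nm; DMSO negative control.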

[5] = biological target: Peroxisome proliferator-activated receptor gamma (Homo sapiens) (UniProt P37231); experiment: OT_PPARg_PPARgSRC1_1440: Odyssey Thera (OT) 24-hour Protein-Complementation Assay for Peroxisome Proliferator-activated Receptor Gamma/ SRC-1 Co-activator (AID 2283388);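 note: nuclear to cytoplasmic ratio of reconstituted Venus YFP fluorescence in fixed imaged cells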
In short: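 Readout is the 488 nm N/C fluorescence ratio from fixed, Draq5-stained HEK293T cells after 24 h compound exposure. Cells carried transiently transfected PPARg and SRC-1 fused to Venus fragments, transfected 48 h before treatment.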

[6] = read-out: Tumor necrosis factor receptor superfamily member 6 (Homo sapiens) (UniProt P25445); experiment: LTEA_HepaRG_FAS: Life Technologies and Expression Analysis (LTEA) Assay for Fas cell surface death receptor (FAS) using HepaRG (AID 2283447; active = hit-call score of the fitted dose curve at least 0.9, where 1 is the maximum; inactive = score below 0.9); settings: mRNA level, 48 h; actives raise or lower the signal
In short: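 Differentiated human HepaRG cells, pre-cultured 48 h, were exposed in duplicate for 48 h to 8-point half-log concentrations (top 100 uM, 0.5% DMSO) in serum-free induction medium; FAS mRNA measured by qRT-PCR, normalized to ACTB/GAPDH/POLR2A, bidirectional fit versus DMSO.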

[7] = read-out: Fatty acid synthase (Homo sapiens) (UniProt P49327); experiment: LTEA_HepaRG_FASN: Life Technologies and Expression Analysis (LTEA) Assay for Fatty Acid Synthase (FASN) using HepaRG (AID 2283448; active = hit-call score of the fitted dose curve at least 0.9, where 1 is the maximum; inactive = score below 0.9); settings: mRNA level, 48 h; actives raise or lower the signal
In short: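 Differentiated HepaRG cells in serum-free induction medium exposed 48 h in duplicate to eight half-log concentrations, top 100 uM, 0.5% DMSO. FASN mRNA by qRT-PCR normalised to ACTB, GAPDH, POLR2A; bidirectional fit versus DMSO.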

[8] = read-out: Cyclin D2 (CCND2), CCND2 (gene 894); experiment: LTEA_HepaRG_CCND2: Life Technologies and Expression Analysis (LTEA) Assay for Cyclin D2 (CCND2) using HepaRG (AID 2283449; active = hit-call score of the fitted dose curve at least 0.9, where 1 is the maximum; inactive = score below 0.9;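 note: CCND2 transcript measured by TaqMan qRT-PCR and normalised to three housekeeping genes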); settings: mRNA level, 48 h; actives raise or lower the signal
In short: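 Differentiated human HepaRG cells were exposed for 48 h in serum-free induction medium to eight half-log concentrations topping at 100 uM (0.5% DMSO vehicle). CCND2 mRNA was quantified by TaqMan qRT-PCR, normalised to ACTB, GAPDH and POLR2A, and fitted bidirectionally against DMSO.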

[9] = read-out: Cyclin Dependent Kinase Inhibitor 1A (CDKN1A), CDKN1A (gene 1026); experiment: LTEA_HepaRG_CDKN1A: Life Technologies and Expression Analysis (LTEA) Assay for Cyclin Dependent Kinase Inhibitor 1A (CDKN1A) using HepaRG (AID 2283450; active = hit-call score of the fitted dose curve at least 0.9, where 1 is the maximum; inactive = score below 0.9); settings: mRNA level, 48 h; actives raise or lower the signal
In short: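 Expression quantified by Fluidigm qRT-PCR with ACTB, GAPDH and POLR2A normalization, fitted bidirectionally against 0.5% DMSO. Cells: HepaRG, plated 48 h then treated 48 h in serum-free induction medium, top concentration 100 uM with half-log dilutions.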

[10] = biological target: Estrogen receptor (Homo sapiens) (UniProt P03372); experiment: OT_ERa_GFPERaERE_0120: Odyssey Thera (OT) 2-hour HeLa Transcription Induction Assay for Estrogen Receptor (AID 2283382)
In short: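 HeLa cells were dosed for 2 h, then GFP reporter induction was quantified by fluorescence microscopy with high-content image analysis. Gain of signal fitted against DMSO baseline.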

[11] = CEETOX_H295R_OHPREG: CeeTox H295R High-throughput Steroidogenesis Assay for OH-Pregnenolone (OHPREG) (AID 2283434; active = hit-call score of the fitted dose curve at least 0.9, where 1 is the maximum; inactive = score below 0.9); settings: actives raise or lower the signal
In short: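 Human adrenal H295R cells were prestimulated 48 h with 10 uM forskolin, then exposed 48 h to chemical in 0.1% DMSO. Medium 17alpha-hydroxypregnenolone was quantified by HPLC-MS/MS after MTBE extraction; bidirectional fitting versus DMSO baseline.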

[12] = CEETOX_H295R_OHPROG: CeeTox H295R High-throughput Steroidogenesis Assay for OH-Progesterone (OHPROG) (AID 2283435; active = hit-call score of the fitted dose curve at least 0.9, where 1 is the maximum; inactive = score below 0.9); settings: actives raise or lower the signal
In short: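 H295R adrenal cells prestimulated 48 h with 10 uM forskolin, then exposed 48 h to chemical (0.1% DMSO final). 17alpha-hydroxyprogesterone in medium quantified by HPLC-MS/MS; bidirectional fit versus DMSO, with MTT viability measured in the same wells.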

[13] = CEETOX_H295R_ESTRADIOL: CeeTox H295R High-throughput Steroidogenesis Assay for Estradiol (AID 2283440; active = hit-call score of the fitted dose curve at least 0.9, where 1 is the maximum; inactive = score below 0.9;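 note: estradiol secreted into medium quantified by LC-MS/MS after dansyl derivatisation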); settings: actives raise or lower the signal
In short: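 Estradiol in spent medium measured by LC-MS/MS after dansyl chloride derivatisation. Forskolin-primed (10 uM, 48 h) human adrenal H295R cells received test chemical 48 h at 0.1% DMSO; concentrations lowered until MTT viability >/=70%.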

[14] = CEETOX_H295R_ESTRONE: CeeTox H295R High-throughput Steroidogenesis Assay for Estrone (AID 2283441; active = hit-call score of the fitted dose curve at least 0.9, where 1 is the maximum; inactive = score below 0.9;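 note: estrone secreted into medium measured by LC-MS/MS after dansyl derivatization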); settings: actives raise or lower the signal
In short: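 H295R cells prestimulated 48 h with 10 uM forskolin, then exposed 48 h to chemicals in 0.1% DMSO final; estrone in medium extracted with MTBE, dansyl-derivatized, quantified by HPLC-MS/MS; bidirectional fitting versus DMSO, viability by MTT.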

[15] = CEETOX_H295R_PROG: CeeTox H295R High-throughput Steroidogenesis Assay for Progesterone (PROG) (AID 2283442; active = hit-call score of the fitted dose curve at least 0.9, where 1 is the maximum; inactive = score below 0.9;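 for AC50: human H295R adrenal cells primed with 10 µM forskolin before dosing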); settings: actives raise or lower the signal
In short: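 Progesterone secreted by human H295R cells was measured by LC-MS/MS following 48 h chemical exposure at 0.1% DMSO, preceded by 48 h forskolin (10 uM) stimulation. Same-well MTT viability; cytotoxic concentrations diluted 10- or 100-fold and retested.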

[16] = CEETOX_H295R_ANDR: CeeTox H295R High-throughput Steroidogenesis Assay for Androstenedione (ANDR) (AID 2283436; active = hit-call score of the fitted dose curve at least 0.9, where 1 is the maximum; inactive = score below 0.9); settings: actives raise or lower the signal
In short: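 H295R human adrenal cells (passages ≤10) were exposed to test chemicals for 48 h; androstenedione in medium was MTBE-extracted and quantified by HPLC-MS/MS against a 7-point standard curve. Bidirectional fitting used DMSO as baseline.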

[17] = CEETOX_H295R_11DCORT: CeeTox H295R High-throughput Steroidogenesis Assay for 11-Deoxycortisol (11DCORT) (AID 2283432; active = hit-call score of the fitted dose curve at least 0.9, where 1 is the maximum; inactive = score below 0.9;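 note: 11-deoxycortisol secreted into the medium measured by LC-MS/MS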); settings: actives raise or lower the signal
In short: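 Adrenal carcinoma line H295R, run per OECD 456 with minor changes, was forskolin-stimulated (10 uM, 48 h) before a 48 h chemical exposure at 0.1% DMSO. Secreted 11-deoxycortisol was quantified by HPLC-MS/MS.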

[18] = CEETOX_H295R_CORTIC: CeeTox H295R High-throughput Steroidogenesis Assay for Corticosterone (CORTIC) (AID 2283437; active = hit-call score of the fitted dose curve at least 0.9, where 1 is the maximum; inactive = score below 0.9;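 note: corticosterone secreted into medium quantified by mass spectrometry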); settings: actives raise or lower the signal
In short: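 H295R cells were prestimulated 48 h with 10 uM forskolin, then exposed 48 h to test chemical in 0.1% DMSO. Medium corticosterone was MTBE-extracted and quantified by HPLC-MS/MS; bidirectional fit versus DMSO baseline.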

[19] = CEETOX_H295R_CORTISOL: CeeTox H295R High-throughput Steroidogenesis Assay for Cortisol (AID 2283438; active = hit-call score of the fitted dose curve at least 0.9, where 1 is the maximum; inactive = score below 0.9;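 note: cortisol secreted into medium quantified by LC-MS/MS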); settings: actives raise or lower the signal
In short: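 Forskolin-primed H295R cells (10 uM, 48 h) treated 48 h with test chemical in 0.1% DMSO. Cortisol in medium quantified by MTBE extraction and HPLC-MS/MS; bidirectional fit vs DMSO, MTT viability in same wells.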

[20] = CEETOX_H295R_DOC: CeeTox H295R High-throughput Steroidogenesis Assay for DOC (AID 2283439; active = hit-call score of the fitted dose curve at least 0.9, where 1 is the maximum; inactive = score below 0.9); settings: actives raise or lower the signal
In short: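 H295R cells prestimulated 48 h with 10 uM forskolin, then exposed 48 h to test chemical (0.1% DMSO final). Medium 11-deoxycorticosterone measured by HPLC-MS/MS after MTBE extraction; bidirectional fit vs DMSO, viability checked by MTT in same wells.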

Chain of Bile acid receptor (Homo sapiens) (Q96RI1 whole entry, looked up, the tested form may be a part): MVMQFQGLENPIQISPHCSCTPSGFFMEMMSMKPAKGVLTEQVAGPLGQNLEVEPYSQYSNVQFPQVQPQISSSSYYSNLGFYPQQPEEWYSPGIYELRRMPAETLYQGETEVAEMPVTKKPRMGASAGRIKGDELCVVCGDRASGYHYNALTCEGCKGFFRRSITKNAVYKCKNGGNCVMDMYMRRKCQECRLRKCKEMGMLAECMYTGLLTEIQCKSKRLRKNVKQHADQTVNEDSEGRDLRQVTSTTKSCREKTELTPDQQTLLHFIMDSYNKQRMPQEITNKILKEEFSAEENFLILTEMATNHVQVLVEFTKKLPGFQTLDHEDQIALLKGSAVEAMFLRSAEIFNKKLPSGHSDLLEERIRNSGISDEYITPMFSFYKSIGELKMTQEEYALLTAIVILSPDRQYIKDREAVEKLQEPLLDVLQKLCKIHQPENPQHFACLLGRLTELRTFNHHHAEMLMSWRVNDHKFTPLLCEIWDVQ
Chain of Estrogen receptor (Homo sapiens) (P03372 whole entry, looked up): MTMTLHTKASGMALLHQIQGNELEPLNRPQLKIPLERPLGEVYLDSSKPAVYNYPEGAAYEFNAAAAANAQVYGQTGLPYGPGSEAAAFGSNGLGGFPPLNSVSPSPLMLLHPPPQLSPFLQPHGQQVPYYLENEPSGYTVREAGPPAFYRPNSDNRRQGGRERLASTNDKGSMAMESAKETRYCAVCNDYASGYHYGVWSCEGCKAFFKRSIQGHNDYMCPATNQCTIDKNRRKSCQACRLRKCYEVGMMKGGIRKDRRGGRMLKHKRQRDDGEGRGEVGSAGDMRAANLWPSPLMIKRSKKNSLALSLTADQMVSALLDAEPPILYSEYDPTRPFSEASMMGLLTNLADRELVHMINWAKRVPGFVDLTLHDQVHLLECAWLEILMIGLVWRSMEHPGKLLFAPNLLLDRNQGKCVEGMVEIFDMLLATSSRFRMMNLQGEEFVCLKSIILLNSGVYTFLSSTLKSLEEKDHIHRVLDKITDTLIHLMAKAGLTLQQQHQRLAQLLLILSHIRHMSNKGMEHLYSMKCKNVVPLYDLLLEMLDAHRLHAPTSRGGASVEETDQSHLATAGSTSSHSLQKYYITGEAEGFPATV
Chain of Peroxisome proliferator-activated receptor gamma (Homo sapiens) (P37231 whole entry, looked up, the tested form may be a part): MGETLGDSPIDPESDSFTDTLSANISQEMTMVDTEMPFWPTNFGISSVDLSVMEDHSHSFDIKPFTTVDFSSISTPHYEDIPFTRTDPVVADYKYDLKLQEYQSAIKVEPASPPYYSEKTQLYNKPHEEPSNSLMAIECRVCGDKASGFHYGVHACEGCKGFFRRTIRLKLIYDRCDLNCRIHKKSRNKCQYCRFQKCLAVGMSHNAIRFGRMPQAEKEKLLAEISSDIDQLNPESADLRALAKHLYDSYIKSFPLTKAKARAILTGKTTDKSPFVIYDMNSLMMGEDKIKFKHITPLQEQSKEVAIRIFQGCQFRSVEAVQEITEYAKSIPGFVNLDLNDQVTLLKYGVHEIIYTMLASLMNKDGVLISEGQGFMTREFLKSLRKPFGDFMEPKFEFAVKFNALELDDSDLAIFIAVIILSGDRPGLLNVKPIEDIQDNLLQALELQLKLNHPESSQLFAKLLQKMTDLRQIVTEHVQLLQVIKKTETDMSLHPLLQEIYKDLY
Chain of Fatty acid synthase (Homo sapiens) (P49327 whole entry, looked up): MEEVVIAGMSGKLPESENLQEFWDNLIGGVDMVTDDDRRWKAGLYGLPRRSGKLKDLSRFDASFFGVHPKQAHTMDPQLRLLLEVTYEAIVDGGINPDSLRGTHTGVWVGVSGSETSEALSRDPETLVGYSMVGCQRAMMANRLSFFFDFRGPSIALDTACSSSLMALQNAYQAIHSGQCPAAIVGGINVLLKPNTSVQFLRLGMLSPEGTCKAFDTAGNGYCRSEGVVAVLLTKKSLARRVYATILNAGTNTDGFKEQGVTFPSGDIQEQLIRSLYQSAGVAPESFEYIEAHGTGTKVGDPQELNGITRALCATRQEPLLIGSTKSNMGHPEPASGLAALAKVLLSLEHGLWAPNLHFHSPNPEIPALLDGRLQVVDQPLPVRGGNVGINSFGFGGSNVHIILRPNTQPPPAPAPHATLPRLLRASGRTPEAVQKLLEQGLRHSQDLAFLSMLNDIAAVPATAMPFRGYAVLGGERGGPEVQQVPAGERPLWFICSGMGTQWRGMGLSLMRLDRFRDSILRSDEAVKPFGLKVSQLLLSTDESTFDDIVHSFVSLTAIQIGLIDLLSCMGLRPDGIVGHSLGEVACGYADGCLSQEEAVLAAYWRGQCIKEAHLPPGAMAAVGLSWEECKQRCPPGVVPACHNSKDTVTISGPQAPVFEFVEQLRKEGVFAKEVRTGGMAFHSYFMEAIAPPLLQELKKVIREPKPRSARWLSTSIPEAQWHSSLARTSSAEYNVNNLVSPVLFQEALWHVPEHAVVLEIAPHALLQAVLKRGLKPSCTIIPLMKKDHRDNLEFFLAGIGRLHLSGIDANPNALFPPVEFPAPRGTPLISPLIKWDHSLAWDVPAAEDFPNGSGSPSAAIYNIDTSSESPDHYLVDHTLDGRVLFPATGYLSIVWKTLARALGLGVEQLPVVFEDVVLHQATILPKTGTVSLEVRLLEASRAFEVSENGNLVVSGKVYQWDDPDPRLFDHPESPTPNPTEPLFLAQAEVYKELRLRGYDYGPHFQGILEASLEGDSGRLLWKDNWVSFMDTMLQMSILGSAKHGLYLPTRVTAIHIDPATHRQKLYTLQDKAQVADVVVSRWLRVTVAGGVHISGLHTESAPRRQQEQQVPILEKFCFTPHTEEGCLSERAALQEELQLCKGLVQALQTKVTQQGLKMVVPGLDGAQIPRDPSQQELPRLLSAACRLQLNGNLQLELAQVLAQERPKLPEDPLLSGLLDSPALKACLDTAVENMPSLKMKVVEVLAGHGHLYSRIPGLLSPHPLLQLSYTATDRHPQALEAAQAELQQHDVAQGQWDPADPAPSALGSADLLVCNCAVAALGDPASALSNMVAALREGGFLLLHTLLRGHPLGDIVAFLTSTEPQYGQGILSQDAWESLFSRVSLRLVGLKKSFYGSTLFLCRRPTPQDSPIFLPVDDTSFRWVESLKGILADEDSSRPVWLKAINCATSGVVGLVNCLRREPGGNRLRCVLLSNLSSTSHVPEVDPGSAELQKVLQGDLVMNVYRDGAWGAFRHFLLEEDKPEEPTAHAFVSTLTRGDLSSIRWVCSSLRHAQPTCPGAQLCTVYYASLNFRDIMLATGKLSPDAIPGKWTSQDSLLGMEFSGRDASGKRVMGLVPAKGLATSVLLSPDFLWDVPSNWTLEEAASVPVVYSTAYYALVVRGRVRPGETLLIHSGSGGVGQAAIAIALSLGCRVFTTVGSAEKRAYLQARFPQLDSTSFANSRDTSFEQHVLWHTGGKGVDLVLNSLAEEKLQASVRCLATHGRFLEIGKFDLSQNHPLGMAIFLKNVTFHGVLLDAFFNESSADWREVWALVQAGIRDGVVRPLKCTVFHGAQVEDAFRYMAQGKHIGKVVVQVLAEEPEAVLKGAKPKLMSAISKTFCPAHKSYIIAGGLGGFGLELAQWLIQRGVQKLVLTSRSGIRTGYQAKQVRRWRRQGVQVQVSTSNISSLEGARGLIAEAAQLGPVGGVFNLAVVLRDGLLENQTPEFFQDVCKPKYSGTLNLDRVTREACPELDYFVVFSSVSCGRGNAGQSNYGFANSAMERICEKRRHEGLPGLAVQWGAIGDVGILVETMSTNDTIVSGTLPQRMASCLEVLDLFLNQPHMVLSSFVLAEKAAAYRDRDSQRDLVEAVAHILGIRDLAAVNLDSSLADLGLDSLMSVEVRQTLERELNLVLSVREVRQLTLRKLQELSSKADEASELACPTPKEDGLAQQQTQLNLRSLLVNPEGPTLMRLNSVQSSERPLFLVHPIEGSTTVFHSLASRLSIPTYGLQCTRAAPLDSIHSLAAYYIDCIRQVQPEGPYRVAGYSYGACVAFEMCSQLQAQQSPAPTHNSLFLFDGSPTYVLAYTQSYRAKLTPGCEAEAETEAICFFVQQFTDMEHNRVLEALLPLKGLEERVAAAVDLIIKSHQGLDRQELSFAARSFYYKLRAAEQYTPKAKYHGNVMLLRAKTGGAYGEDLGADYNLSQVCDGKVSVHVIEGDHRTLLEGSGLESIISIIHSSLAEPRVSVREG
Chain of Retinoic acid receptor RXR-alpha (Homo sapiens) (P19793 whole entry, looked up, the tested form may be a part): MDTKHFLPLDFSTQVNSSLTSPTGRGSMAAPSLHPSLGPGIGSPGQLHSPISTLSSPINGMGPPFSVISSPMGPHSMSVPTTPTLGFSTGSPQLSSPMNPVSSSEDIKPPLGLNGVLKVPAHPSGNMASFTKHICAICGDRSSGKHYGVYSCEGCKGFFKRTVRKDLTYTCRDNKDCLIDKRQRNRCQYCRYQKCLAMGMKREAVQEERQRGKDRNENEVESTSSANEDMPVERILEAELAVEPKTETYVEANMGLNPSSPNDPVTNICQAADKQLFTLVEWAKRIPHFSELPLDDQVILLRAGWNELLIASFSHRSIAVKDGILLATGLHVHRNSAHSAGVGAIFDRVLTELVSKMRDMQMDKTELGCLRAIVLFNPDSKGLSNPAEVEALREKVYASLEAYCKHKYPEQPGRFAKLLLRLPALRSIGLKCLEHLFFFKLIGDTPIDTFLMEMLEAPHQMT

Compound: CCCCOCN(C(=O)CCl)c1c(CC)cccc1CC
- AC50 [1]: 50 µM (active)
- outcome [2]: inactive
- AC50 [3]: 76.8 µM (active)
- outcome [3]: inactive
- outcome [4]: inactive
- outcome [5]: inactive
- outcome [6]: inactive
- outcome [7]: inactive
- outcome [8]: inactive
- outcome [9]: inactive

Compound: CN/C(=N\[N+](=O)[O-])NCc1cnc(Cl)s1
- outcome [10]: inactive
- outcome [2]: inactive
- outcome [3]: inactive
- outcome [4]: inactive
- outcome [5]: inactive
- outcome [11]: inactive
- outcome [12]: inactive
- outcome [13]: inactive
- outcome [14]: inactive
- outcome [15]: inactive
- outcome [6]: inactive
- AC50 [7]: 50 µM (active)
- outcome [8]: inactive

Compound: COC(=O)NS(=O)(=O)c1ccc(N)cc1
- outcome [10]: inactive
- outcome [3]: inactive
- outcome [4]: inactive
- outcome [5]: inactive
- outcome [6]: inactive
- outcome [7]: inactive
- outcome [8]: inactive
- outcome [9]: inactive

Compound: CCN(CC)C(=O)C(C)Oc1cccc2ccccc12 (stereo not given)
- outcome [10]: inactive
- AC50 [1]: 32.6 µM (active)
- outcome [2]: inactive
- outcome [3]: inactive
- outcome [4]: inactive
- outcome [5]: inactive
- outcome [11]: inactive
- outcome [12]: inactive
- outcome [13]: inactive
- outcome [14]: inactive
- outcome [15]: inactive
- outcome [6]: inactive
- outcome [7]: inactive
- outcome [8]: inactive

Compound: CN=C=S
- outcome [10]: inactive
- outcome [1]: inactive
- outcome [2]: inactive
- outcome [3]: inactive
- outcome [4]: inactive
- outcome [5]: inactive
- outcome [6]: inactive
- outcome [7]: inactive
- outcome [8]: inactive
- outcome [9]: inactive

Compound: COP(=S)(OC)SCn1nnc2ccccc2c1=O
- outcome [10]: inactive
- outcome [4]: inactive
- outcome [5]: inactive
- outcome [11]: inactive
- AC50 [12]: 2.27 µM (active)
- outcome [16]: inactive
- outcome [13]: inactive
- outcome [14]: inactive
- outcome [15]: inactive
- outcome [6]: inactive
- outcome [7]: inactive
- outcome [8]: inactive
- outcome [9]: inactive

Compound: CS(=O)(=O)c1cc(C(F)(F)F)ccc1C(=O)c1cnoc1C1CC1
- outcome [10]: inactive
- outcome [2]: inactive
- outcome [3]: inactive
- outcome [4]: inactive
- outcome [5]: inactive
- outcome [6]: inactive
- outcome [7]: inactive
- outcome [8]: inactive
- outcome [9]: inactive

Compound: CC(C)N1C(=O)c2ccccc2NS1(=O)=O
- outcome [10]: inactive
- outcome [4]: inactive
- outcome [5]: inactive
- outcome [6]: inactive
- outcome [7]: inactive
- outcome [8]: inactive
- outcome [9]: inactive

Compound: COc1ccc(-c2ccccc2)cc1NNC(=O)OC(C)C
- outcome [10]: inactive
- outcome [1]: inactive
- outcome [2]: inactive
- outcome [3]: inactive
- outcome [4]: inactive
- outcome [5]: inactive
- outcome [6]: inactive
- outcome [7]: inactive
- outcome [8]: inactive

Compound: COP(=S)(OC)Oc1ccc([N+](=O)[O-])c(C)c1
- AC50 [1]: 21.3 µM (active)
- outcome [2]: inactive
- outcome [3]: inactive
- outcome [4]: inactive
- outcome [5]: inactive
- AC50 [17]: 6.36 µM (active)
- outcome [11]: inactive
- AC50 [12]: 2.22 µM (active)
- outcome [18]: inactive
- outcome [19]: inactive
- AC50 [20]: 2.48 µM (active)
- outcome [13]: inactive
- outcome [14]: inactive
- AC50 [15]: 2.59 µM (active)
- outcome [6]: inactive
- outcome [7]: inactive
- outcome [8]: inactive
